# Measurements taken from PubChem BioAssay (NCATS).
# Results filed as inconclusive are left out. Where a call stands in place of a potency, no number is given. Active and inactive are the calls of the source. Unless noted, the call rests on the fitted dose curve; in most records, active means well fitted curve in the direction sought with a large enough effect; inconclusive means small, poorly fitted or top-dose-only effect, or another doubt; inactive means no such curve, though single readings can be large; an effect the other way counts as inactive or inconclusive.
# Columns and labels:
# [1] = target: D(1A) dopamine receptor (Homo sapiens) (UniProt P21728); assay: HTS Assay for Allosteric Agonists of the Human D1 Dopamine Receptor: Primary Screen for Agonists (AID 488981)
# Outline: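 Tetracycline-induced HEK293 Trex D1 cells with forced coupling to calcium, loaded with no-wash calcium dye; kinetic fluorescence read 180 s after compound addition for agonism, then a further 180 s after an EC20 dopamine challenge for potentiation.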
# [2] = Validation screen for small molecules that induce genotoxicity in human embryonic kidney (HEK293T) cells expressing luciferase-tagged ELG1 (AID 493106)
# Outline: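 Cells were dispensed at 2,000 per well, then 23 nL compound or DMSO was pinned in. After 16 hr at 37 °C and 5% CO2, ONE-Glo reagent was added. Luciferase activity was measured following 30 min at room temperature.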
# [3] = target: ATPase family AAA domain-containing protein 5 (Homo sapiens) (UniProt Q96QE3); assay: Validation screen for small molecules that inhibit ELG1-dependent DNA repair in human embryonic kidney (HEK293T) cells expressing luciferase-tagged ELG1 (AID 493107);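 further: cells co-treated with the DNA-damaging agent 5-fluorouridine alongside compound; series mostly up to about 46 µM; inhibitors lower the ELG1-luciferase luminescence signal; nearly all actives have a fitted effect of over 70% in size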
# Outline: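 Cells are dispensed in 1536-well format, then 5-fluorouridine and compound are pinned in. After a 16 hr incubation at 37 °C and 5% CO2, ONE-Glo is added and luciferase measured on a CCD imager.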
# [4] = target: Thyrotropin-releasing hormone receptor (Homo sapiens) (UniProt P34981); assay: qHTS for Small Molecule Agonists and Allosteric Enhancers of Human TRH Receptor: Validation Screen for Agonists (AID 493127;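 active means calcium activation more than 3 SD above the typical response in the agonist read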;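 further: intracellular calcium rise by fluo-8 fluorescence before TRH EC20 addition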); conditions: TRH receptor agonist cell assay; at 2 µM; stronger effect = higher value
# Outline: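 Compounds are added by online pintool to dye-loaded TRHR cells while fluorescence is recorded every second. A rise in calcium signal during the agonist read marks activation; a later 10 nM TRH addition (EC20) serves the separate enhancer mode.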
# [5] = Nrf2 qHTS screen for inhibitors: Validation (AID 493153; active means well fitted inhibition curve with a large enough effect in the main read-out, with a control signal flat, not every such curve was filed as active); conditions: viability change: measured here: cytotoxicity max response
# Outline: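 A549 ARE_Fluc, 5% FBS OPTI-MEM; cpd titration, 18-24 h, 37°C/5% CO2. Read 1: CellTiter-Fluor (Ex 405/Em 525), cytotox. Read 2: luciferase lum, Nrf2 activity.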
# [6] = qHTS for Inhibitors of Cell Surface uPA Generation: Validation Assay (AID 493164);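 further: RAW 264.7 macrophage cells exposed to compound for 18 h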
# Outline: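 ATP-Lite luminescence read-out: ATP remains high when uPA activity-dependent LF translocation into the cytoplasm is blocked. RAW 264.7 cells, 18 h compound exposure at 37 C; 7-point titration, 2.45 nM to 38.3 uM final.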
# [7] = target: Galactokinase (Homo sapiens) (UniProt P51570); assay: qHTS Validation Assay for Inhibitors of Human Galactokinase (GALK) (AID 493189)
# Outline: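 GALK (5 nM) with 35 uM ATP and 100 uM galactose in HEPES pH 8.0 with MgCl2, NaCl, DTT and BSA. Reaction ran 1 h at room temperature. Residual ATP read by Kinase-Glo Plus luminescence.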
# [8] = Validation screen for small molecules that induce DNA re-replication in SW480 colon adenocarcinoma cells (AID 504364)
# Outline: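 Image-based qHTS: compounds were incubated with SW480 cells for 48 hr, nuclei stained with Hoechst, and per-nucleus fluorescence intensity scanned to flag cells with excess DNA content.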
# [9] = target: Peptidyl-prolyl cis-trans isomerase NIMA-interacting 1 (Homo sapiens) (UniProt Q13526); assay: qHTS Validation Assay to Find Inhibitors of Pin1 (AID 504536; active means well fitted inhibition curve with a large enough effect in the polarisation, with a control signal flat, not every such curve was filed as active; the % refers to the polarisation)
# Outline: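 Fluorescence polarization competition: compounds (titration) displace HiFluor-488-labeled Pin1-1b peptide from Pin1 (0.3 uM final) in pH 7.5 HEPES buffer with DTT, 10 min at room temperature; %Activity normalized to no-enzyme wells, curves fitted.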
# [10] = target: Phosphoglycerate kinase, glycosomal (Trypanosoma brucei brucei) (UniProt P07378); assay: qHTS Validation Assay to Find Inhibitors of Phosphoglycerate Kinase (AID 504547)
# Outline: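 Compounds are pinned into the substrate/PGK mixture, and GAPDH (100nM final) is added to start the reaction by producing 1,3-BPG. After 60 minutes at room temperature, Kinase-Glo Plus is added and luminescence is measured 10 minutes later.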
# [11] = target: phosphoglycerate mutase (Leishmania major) (UniProt Q4Q090); assay: qHTS Validation Assay to Find Inhibitors of Phosphoglycerate Mutase (AID 504548);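 further: end-point luminescence from Kinase-GloPlus after the PGAM reaction; series mostly up to about 58 µM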
# Outline: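 Inhibition of L. major PGAM was assessed by Kinase-GloPlus luminescence following a 45-minute room-temperature reaction with enzyme at 1.25nM final.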
# [12] = target: Ubiquitin carboxyl-terminal hydrolase 1 (Homo sapiens) (UniProt O94782); assay: Inhibitors of USP1/UAF1: Pilot qHTS (AID 504865);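 further: rhodamine fluorescence freed from ubiquitin-rhodamine substrate followed over time; top concentration of the series differs between compounds; nearly all actives have a fitted effect of over 35% in size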
# Outline: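 USP1/UAF1 complex at 1 nM preincubated 15 min at room temperature with compound, then Ub-Rho substrate added at 150 nM final. Fluorescence (480/540 nm) read kinetically in 50 mM HEPES pH 7.8, 0.5 mM EDTA, 1 mM TCEP, 0.1 mg/ml BSA, 0.01% Tween-20.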
# [13] = qHTS for Inhibitors of ATXN expression: Validation of Cytotoxic Assay (AID 588349)
# Outline: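 Titrated compounds are added to cultured HEK293 cells, which are then held at 37 degrees C for 72 hr; loss of intracellular ATP, measured with CellTiter Glo, indicates toxicity.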
# [14] = target: ATP-dependent 6-phosphofructokinase (Trypanosoma brucei brucei) (UniProt O15648); assay: qHTS Assay to Find Inhibitors of T. brucei phosphofructokinase: hit validation (AID 492961);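 further: luminescence reports ADP formed as PFK phosphorylates fructose-6-phosphate with ATP; series mostly up to about 51 µM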
# Outline: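 Inhibition of parasite PFK is measured as reduced ADP formation, quantified via luciferase after ATP depletion. Assay used 0.1 mM ATP, 0.5 mM F6P, 1.25 nM enzyme, 45 min incubation.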
# [15] = qHTS for Inhibitors of ATXN expression: Validation (AID 588378); further: series mostly up to about 57 µM; nearly all actives have a fitted effect of over 75% in size
# Outline: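 HEK293 cells carrying ATXN2-firefly luciferase reporter, treated with compound 24 h at 37 °C. Viability read first by CellTiter-Fluor (405/525 nm), then reporter expression by Bright-Glo luminescence; controls were a known ATXN2 expression inhibitor and a luciferase inhibitor.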
# [16] = target: DNA dC->dU-editing enzyme APOBEC-3G (Homo sapiens) (UniProt Q9HC16); assay: qHTS for inhibitors of Vif-A3G interactions: Validation (AID 588379)
# Outline: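 Yellow fluorescence (Ex 488, Em 500-530) of Vif-coexpressing HeLa A3G-eYFP cells, scanned by Acumen cytometer, reports blocked A3G degradation. Cells plated at 700/well overnight at 37 deg C before compound addition, then a further overnight compound incubation at 37 deg C.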
# [17] = target: Estrogen receptor (Homo sapiens) (UniProt P03372); assay: qHTS assay for small molecule antagonists of estrogen receptor alpha signaling (AID 588513; active means well fitted curve in the direction sought with a large enough effect in the signal ratio, with a control signal flat, not every such curve was filed as active; the % refers to the signal ratio)
# Outline: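 ER-alpha-UAS-bla GripTite HEK 293 cells in 2% charcoal/dextran-treated FBS medium; compounds titrated (1:2, duplicate), then stimulated with 0.5 nM 17-beta-estradiol for 18 h at 37C. CCF4 beta-lactamase fluorescence; Hill-fit IC50 and efficacy.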
# Chain of Phosphoglycerate kinase, glycosomal (Trypanosoma brucei brucei) (P07378 whole entry, looked up): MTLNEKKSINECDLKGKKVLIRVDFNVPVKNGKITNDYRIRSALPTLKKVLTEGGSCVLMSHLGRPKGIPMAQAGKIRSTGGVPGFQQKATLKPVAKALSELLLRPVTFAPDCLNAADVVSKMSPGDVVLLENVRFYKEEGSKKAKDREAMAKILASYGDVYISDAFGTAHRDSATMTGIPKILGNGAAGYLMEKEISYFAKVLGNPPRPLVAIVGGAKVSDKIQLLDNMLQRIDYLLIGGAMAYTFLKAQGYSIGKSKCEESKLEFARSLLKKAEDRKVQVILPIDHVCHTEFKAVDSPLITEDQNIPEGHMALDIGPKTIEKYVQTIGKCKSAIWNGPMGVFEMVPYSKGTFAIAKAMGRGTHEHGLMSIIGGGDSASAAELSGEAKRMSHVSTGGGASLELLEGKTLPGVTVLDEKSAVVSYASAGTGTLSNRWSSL
# Chain of D(1A) dopamine receptor (Homo sapiens) (P21728 whole entry, looked up): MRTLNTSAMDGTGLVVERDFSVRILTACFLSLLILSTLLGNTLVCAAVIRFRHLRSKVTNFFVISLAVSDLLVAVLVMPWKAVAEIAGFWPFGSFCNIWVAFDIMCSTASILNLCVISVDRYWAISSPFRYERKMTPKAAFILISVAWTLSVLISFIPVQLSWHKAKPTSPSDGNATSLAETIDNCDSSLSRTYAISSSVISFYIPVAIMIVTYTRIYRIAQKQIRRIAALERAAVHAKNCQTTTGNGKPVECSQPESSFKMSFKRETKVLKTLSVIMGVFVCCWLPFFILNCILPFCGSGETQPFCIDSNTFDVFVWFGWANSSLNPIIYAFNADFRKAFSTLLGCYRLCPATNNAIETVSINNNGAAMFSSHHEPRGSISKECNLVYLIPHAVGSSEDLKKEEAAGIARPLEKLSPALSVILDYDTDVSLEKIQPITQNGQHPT
# Chain of Thyrotropin-releasing hormone receptor (Homo sapiens) (P34981 whole entry, looked up): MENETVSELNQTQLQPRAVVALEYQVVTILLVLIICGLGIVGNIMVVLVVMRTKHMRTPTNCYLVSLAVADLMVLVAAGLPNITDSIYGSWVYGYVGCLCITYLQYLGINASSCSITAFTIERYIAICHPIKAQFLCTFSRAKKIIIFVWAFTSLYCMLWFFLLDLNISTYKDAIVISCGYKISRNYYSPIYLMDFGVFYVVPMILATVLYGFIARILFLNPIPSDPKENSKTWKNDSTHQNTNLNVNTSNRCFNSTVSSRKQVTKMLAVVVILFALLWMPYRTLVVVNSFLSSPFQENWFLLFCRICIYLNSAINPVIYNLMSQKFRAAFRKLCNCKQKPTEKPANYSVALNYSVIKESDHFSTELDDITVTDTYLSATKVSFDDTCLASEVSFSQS
# Chain of Ubiquitin carboxyl-terminal hydrolase 1 (Homo sapiens) (O94782 whole entry, looked up): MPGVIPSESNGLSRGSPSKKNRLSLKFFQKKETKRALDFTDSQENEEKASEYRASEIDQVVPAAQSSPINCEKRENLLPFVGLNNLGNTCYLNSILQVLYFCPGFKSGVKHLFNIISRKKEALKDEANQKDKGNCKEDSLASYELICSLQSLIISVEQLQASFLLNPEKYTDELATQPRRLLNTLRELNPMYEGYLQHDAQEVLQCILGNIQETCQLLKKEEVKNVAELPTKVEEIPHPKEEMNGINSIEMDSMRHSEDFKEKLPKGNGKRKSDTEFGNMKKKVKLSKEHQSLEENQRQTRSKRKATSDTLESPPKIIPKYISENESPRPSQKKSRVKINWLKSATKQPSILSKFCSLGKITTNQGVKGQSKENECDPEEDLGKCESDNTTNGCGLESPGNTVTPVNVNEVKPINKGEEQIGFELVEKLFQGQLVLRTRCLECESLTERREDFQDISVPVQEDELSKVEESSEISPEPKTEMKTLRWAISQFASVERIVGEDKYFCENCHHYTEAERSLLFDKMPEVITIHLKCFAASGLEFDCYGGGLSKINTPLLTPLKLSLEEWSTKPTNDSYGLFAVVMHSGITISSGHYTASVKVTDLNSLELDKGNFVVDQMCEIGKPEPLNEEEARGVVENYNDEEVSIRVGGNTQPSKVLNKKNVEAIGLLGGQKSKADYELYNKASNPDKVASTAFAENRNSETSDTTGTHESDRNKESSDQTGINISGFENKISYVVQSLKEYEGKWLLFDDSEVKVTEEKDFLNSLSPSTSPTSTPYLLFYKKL
# Chain of Peptidyl-prolyl cis-trans isomerase NIMA-interacting 1 (Homo sapiens) (Q13526 whole entry, looked up): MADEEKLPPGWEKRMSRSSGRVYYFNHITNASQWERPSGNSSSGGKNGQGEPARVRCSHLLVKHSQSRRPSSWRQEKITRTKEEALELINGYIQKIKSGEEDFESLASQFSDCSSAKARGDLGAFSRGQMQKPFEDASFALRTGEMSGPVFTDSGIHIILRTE
# Chain of Galactokinase (Homo sapiens) (P51570 whole entry, looked up): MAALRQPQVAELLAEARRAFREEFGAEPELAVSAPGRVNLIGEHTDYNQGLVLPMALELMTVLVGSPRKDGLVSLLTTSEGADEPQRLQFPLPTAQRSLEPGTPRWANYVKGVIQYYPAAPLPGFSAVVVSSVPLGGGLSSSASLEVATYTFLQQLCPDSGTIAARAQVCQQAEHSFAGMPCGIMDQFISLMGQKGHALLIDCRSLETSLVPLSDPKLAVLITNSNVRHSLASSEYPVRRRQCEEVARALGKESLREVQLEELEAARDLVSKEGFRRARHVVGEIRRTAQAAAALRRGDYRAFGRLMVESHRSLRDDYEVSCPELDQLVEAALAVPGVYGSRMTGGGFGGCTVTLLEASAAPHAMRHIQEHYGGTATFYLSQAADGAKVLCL
# Chain of ATP-dependent 6-phosphofructokinase (Trypanosoma brucei brucei) (O15648 whole entry, looked up): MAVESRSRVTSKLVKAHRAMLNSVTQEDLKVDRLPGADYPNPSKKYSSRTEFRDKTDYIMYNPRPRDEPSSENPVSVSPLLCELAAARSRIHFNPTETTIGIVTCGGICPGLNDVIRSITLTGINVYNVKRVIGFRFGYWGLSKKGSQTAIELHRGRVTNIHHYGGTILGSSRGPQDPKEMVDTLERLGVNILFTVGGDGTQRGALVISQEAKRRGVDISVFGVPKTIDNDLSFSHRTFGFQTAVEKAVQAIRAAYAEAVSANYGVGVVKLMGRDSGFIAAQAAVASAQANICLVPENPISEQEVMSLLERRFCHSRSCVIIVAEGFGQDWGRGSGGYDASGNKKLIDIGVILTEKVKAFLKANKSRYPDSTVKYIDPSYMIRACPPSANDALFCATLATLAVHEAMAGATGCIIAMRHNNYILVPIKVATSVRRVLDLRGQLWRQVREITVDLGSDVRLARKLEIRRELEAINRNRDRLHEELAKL
# Chain of phosphoglycerate mutase (Leishmania major) (Q4Q090 1-553): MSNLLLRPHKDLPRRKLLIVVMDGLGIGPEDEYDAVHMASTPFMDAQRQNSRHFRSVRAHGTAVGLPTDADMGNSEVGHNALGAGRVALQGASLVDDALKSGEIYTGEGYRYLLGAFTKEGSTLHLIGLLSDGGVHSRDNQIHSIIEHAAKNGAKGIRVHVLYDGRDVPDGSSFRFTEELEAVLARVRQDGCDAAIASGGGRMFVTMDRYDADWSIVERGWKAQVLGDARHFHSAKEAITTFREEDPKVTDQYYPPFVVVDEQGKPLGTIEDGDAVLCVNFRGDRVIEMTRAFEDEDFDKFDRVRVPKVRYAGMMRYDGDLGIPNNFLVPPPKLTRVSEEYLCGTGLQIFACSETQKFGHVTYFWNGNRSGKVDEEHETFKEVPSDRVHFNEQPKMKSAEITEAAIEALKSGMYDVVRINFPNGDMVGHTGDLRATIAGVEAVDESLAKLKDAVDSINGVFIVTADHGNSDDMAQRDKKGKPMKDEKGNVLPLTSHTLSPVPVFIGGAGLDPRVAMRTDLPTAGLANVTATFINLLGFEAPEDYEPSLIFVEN
# Chain of Estrogen receptor (Homo sapiens) (P03372 whole entry, looked up): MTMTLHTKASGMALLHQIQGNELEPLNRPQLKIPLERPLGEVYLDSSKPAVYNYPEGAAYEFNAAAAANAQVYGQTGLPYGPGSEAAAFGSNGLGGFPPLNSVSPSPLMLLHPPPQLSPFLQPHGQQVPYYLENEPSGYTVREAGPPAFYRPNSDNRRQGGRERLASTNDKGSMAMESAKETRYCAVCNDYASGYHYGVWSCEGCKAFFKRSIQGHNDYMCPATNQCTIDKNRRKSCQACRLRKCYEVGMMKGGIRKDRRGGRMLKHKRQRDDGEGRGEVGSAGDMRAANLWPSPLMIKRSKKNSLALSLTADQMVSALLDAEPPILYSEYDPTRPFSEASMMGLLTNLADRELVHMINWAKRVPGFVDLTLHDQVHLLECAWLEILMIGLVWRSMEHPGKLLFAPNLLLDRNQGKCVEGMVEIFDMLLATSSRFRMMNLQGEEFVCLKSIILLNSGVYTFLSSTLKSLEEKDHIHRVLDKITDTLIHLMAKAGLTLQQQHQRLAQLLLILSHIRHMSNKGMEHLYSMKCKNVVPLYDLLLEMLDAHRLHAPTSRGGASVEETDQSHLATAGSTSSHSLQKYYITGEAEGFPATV
# Chain of DNA dC->dU-editing enzyme APOBEC-3G (Homo sapiens) (Q9HC16 whole entry, looked up): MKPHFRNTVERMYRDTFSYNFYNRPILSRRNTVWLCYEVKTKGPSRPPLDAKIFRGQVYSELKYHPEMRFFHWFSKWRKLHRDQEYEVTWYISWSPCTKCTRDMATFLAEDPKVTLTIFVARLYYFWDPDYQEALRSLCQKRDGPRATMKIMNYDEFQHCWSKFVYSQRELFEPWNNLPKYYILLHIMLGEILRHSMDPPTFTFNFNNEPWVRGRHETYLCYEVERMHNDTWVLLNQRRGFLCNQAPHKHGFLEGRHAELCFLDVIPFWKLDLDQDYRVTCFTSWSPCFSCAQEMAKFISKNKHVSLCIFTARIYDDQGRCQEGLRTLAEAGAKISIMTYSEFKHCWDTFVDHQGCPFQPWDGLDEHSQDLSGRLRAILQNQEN
Structure (SMILES),outcome [1],Potency [2],outcome [3],activation [4],outcome [5],viability change [5],outcome [6],outcome [7],outcome [8],outcome [9],outcome [10],outcome [11],Potency [12],Potency [13],outcome [14],Potency [15],outcome [16],Potency [17]
COC(=O)[C@@H]1[C@H]2C[C@H]3c4[nH]c5ccccc5c4CCN3C[C@@H]2CC[C@@H]1O,inactive,inactive,inactive,0.625% (inactive),inactive,2.98%,inactive,inactive,inactive,inactive,inactive,inactive,inactive,inactive,,,,
CC(C)(C)c1ccc(C(O)CCCN2CCC(C(O)(c3ccccc3)c3ccccc3)CC2)cc1 (stereo not drawn),inactive,inactive,,,inactive,-16.1%,inactive,inactive,inactive,inactive,inactive,inactive,,,inactive,,,
CC(C)NCC(O)COc1cccc2[nH]ccc12 (stereo not drawn),inactive,inactive,inactive,-0.25% (inactive),inactive,3.18%,inactive,inactive,inactive,inactive,inactive,inactive,inactive,inactive,,inactive,,
COc1ccc(Cc2nccc3cc(OC)c(OC)cc23)cc1OC,inactive,inactive,inactive,,,,inactive,,,inactive,inactive,inactive,,inactive,inactive,inactive,inactive,
O=C(O)CCc1nc(-c2ccccc2)c(-c2ccccc2)o1,inactive,inactive,inactive,-0.125% (inactive),,,inactive,inactive,inactive,inactive,inactive,inactive,inactive,inactive,inactive,inactive,,
CCCCCN(C)CCC(O)(P(=O)(O)O)P(=O)(O)O,inactive,inactive,inactive,,inactive,-4.22%,inactive,,,inactive,inactive,inactive,inactive,inactive,inactive,inactive,,
CCN(CC)CCNC(=O)c1ccc(N)cc1,inactive,inactive,inactive,,inactive,-14%,inactive,inactive,inactive,,inactive,inactive,,inactive,,inactive,,
CCN1CCC[C@H]1CNC(=O)c1cc(S(N)(=O)=O)ccc1OC,inactive,inactive,inactive,1% (inactive),inactive,-14.1%,inactive,inactive,inactive,inactive,inactive,inactive,inactive,inactive,inactive,inactive,inactive,
CCn1cc(C(=O)O)c(=O)c2ccc(C)nc21,inactive,inactive,inactive,,,,inactive,,,inactive,inactive,inactive,inactive,inactive,,inactive,,inactive
O=C1NC(=O)C(c2ccccc2)(c2ccccc2)N1,inactive,inactive,inactive,0.438% (inactive),inactive,-3.24%,inactive,inactive,inactive,inactive,inactive,inactive,inactive,inactive,,inactive,,
